# Experimental data published in the supplement of paper PMC8728848.
# Shown is part of a subset that was picked to be rich in the strongest signals.
# B1: AFL (Aspergillus fumigatus), Q4WW81 (protein)
# chain: STPGAQQVLFRTGIAAVNLTNHLRVYFQDVYGSIRESLYEGSWANGTEKNVIGNAKLGSPVAATSKELKHIRVYTLTEGNTLQEFAYDSGTGWYNGGLGGAKFQVAPYSRIAAVFLAGTDALQLRIYAQKPDNTIQEYMWNGDGWKEGTNLGGALPGTGIGATSFRYTDYNGPSIRIWFQTDDLKLVQRAYDPHKGWYPDLVTIFDRAPPRTAIAATSFGAGNSSIYMRIYFVNSDNTIWQVCWDHGKGYHDKGTITPVIQGSEVAIISWGSFANNGPDLRLYFQNGTYISAVSEWVWNRAHGSQLGRSALPPA
# B2: Als3-41 (Candida albicans) (protein)
# chain: KTITGVFNSFNSLTWSNAATYNYKGPGTPTWNAVLGWSLDGTSASPGDTFTLNMPCVFKFTTSQTSVDLTAHGVKYATCQFQAGEEFMTFSTLTCTVSNTLTPSIKALGTVTLPLAFNVGGTGSSVDLEDSKCFTAGTNTVTFNDGGKKISINVDFERSNVDPKGYLTDSRVIPSLNKVSTLFVAPQCANGYTSGTMGFANTYGDVQIDCSNIHVGITKGLNDWNYPVSSESFSYTKTCSSNGIFITYKNVPAGYRPFVDAYISATDVNSYTLSYANEYTCAGGYWQRAPFTLRWTGYRNSDAGSNGIVIVATTRTVTDSTTAVTTLPFDPNRDKTKTIEILKPIPTTTITTSYVGVTTSYLTKTAPIGETATVIVD
# Assays:
# Assay in all cases: glycan array binding signal (z-score within array); higher = stronger binding
# Conditions in all cases: glycan notation: IUPAC condensed, linker removed
# [1] = biological target: Fuc(a1-2)Gal(b1-3)GlcNAc(b1-2)Man(a1-3)[Fuc(a1-2)Gal(b1-3)GlcNAc(b1-2)Man(a1-6)]Man(b1-4)GlcNAc(b1-4)GlcNAc
# In short: (§1)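 Glycan array binding is given as a within-array Z-score, which can be read as non-binding when negative. The arrays, 3228 of them, came from the Consortium for Functional Glycomics database and were retained only where the protein sequence was available. Z-scores were averaged across arrays of the same protein sequence at different concentrations or buffers and across linkers.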
# Fuc(a1-2)Gal(b1-4)Glc6S = biological target: Fuc(a1-2)Gal(b1-4)Glc6S
# In short: as §1
# Fuc(a1-2)Gal(b1-4)GlcNAc = biological target: Fuc(a1-2)Gal(b1-4)GlcNAc
# In short: as §1
# [2] = biological target: Fuc(a1-2)Gal(b1-4)GlcNAc6S
# In short: as §1
# [3] = biological target: Fuc(a1-2)Gal(b1-4)[Fuc(a1-3)]GlcNAc
# In short: as §1
# [4] = biological target: Fuc(a1-2)Gal(b1-4)[Fuc(a1-3)]GlcNAc(b1-3)Gal(b1-4)[Fuc(a1-3)]GlcNAc
# In short: as §1
# [5] = biological target: Fuc(a1-2)Gal(b1-4)[Fuc(a1-3)]GlcNAc(b1-3)Gal(b1-4)[Fuc(a1-3)]GlcNAc(b1-3)Gal(b1-4)[Fuc(a1-3)]GlcNAc
# In short: as §1
# Fuc(a1-2)Gal6S(b1-4)Glc = biological target: Fuc(a1-2)Gal6S(b1-4)Glc
# In short: as §1
# [6] = biological target: Fuc(a1-2)[Gal(a1-3)]Gal(b1-4)Glc
# In short: as §1
# [7] = biological target: Fuc(a1-2)[GalNAc(a1-3)]Gal
# In short: as §1
# [8] = biological target: Fuc(a1-2)[GalNAc(a1-3)]Gal(b1-3)GlcNAc(b1-2)Man(a1-3)[Fuc(a1-2)[GalNAc(a1-3)]Gal(b1-3)GlcNAc(b1-2)Man(a1-6)]Man(b1-4)GlcNAc(b1-4)GlcNAc
# In short: as §1
# Fuc(a1-3)GlcNAc = biological target: Fuc(a1-3)GlcNAc
# In short: as §1
# [9] = biological target: Fuc(a1-3)[Gal3S(b1-4)]GlcNAc
# In short: as §1
# Fuc(a1-4)GlcNAc = biological target: Fuc(a1-4)GlcNAc
# In short: as §1
# Gal(a1-3)Gal(b1-3)GlcNAc = biological target: Gal(a1-3)Gal(b1-3)GlcNAc
# In short: as §1
# [10] = biological target: Gal(a1-3)Gal(b1-4)[Fuc(a1-3)]GlcNAc(b1-2)Man(a1-3)[Gal(a1-3)Gal(b1-4)[Fuc(a1-3)]GlcNAc(b1-2)Man(a1-6)]Man(b1-4)GlcNAc(b1-4)GlcNAc
# In short: as §1
# [11] = biological target: Gal(a1-3)[Gal(a1-4)]Gal(b1-4)GlcNAc
# In short: as §1
# Gal(a1-4)GlcNAc = biological target: Gal(a1-4)GlcNAc
# In short: as §1
# Gal(b1-3)GalNAc = biological target: Gal(b1-3)GalNAc
# In short: as §1
# Gal(b1-4)Glc = biological target: Gal(b1-4)Glc
# In short: as §1
# [12] = biological target: Gal(b1-4)GlcNAc(b1-2)[Gal(b1-4)GlcNAc(b1-6)]Man(a1-6)[Gal(b1-4)GlcNAc(b1-2)Man(a1-3)]Man(b1-4)GlcNAc(b1-4)GlcNAc
# In short: as §1
# [13] = biological target: Gal(b1-4)GlcNAc(b1-3)Gal(b1-4)Glc
# In short: as §1
# [14] = biological target: Gal(b1-4)GlcNAc(b1-3)GalNAc
# In short: as §1
# [15] = biological target: Gal(b1-4)GlcNAc(b1-3)[Gal(b1-4)GlcNAc(b1-6)]GalNAc
# In short: as §1
# Gal3S(b1-3)GalNAc = biological target: Gal3S(b1-3)GalNAc
# In short: as §1
# [16] = biological target: Gal3S(b1-4)[Fuc(a1-3)]Glc
# In short: as §1
# Gal3S6S(b1-4)GlcNAc6S = biological target: Gal3S6S(b1-4)GlcNAc6S
# In short: as §1
# Gal6S(b1-3)GlcNAc6S = biological target: Gal6S(b1-3)GlcNAc6S
# In short: as §1
# GalNAc(a1-3)Gal = biological target: GalNAc(a1-3)Gal
# In short: as §1
# [17] = biological target: GalNAc(a1-3)GalNAc(a1-3)Gal(a1-4)Gal(b1-4)GlcNAc
# In short: as §1
# [18] = biological target: GlcNAc(b1-3)Gal(b1-4)GlcNAc(b1-3)Gal(b1-4)GlcNAc(b1-3)Gal(b1-4)GlcNAc(b1-2)Man(a1-3)[GlcNAc(b1-3)Gal(b1-4)GlcNAc(b1-3)Gal(b1-4)GlcNAc(b1-3)Gal(b1-4)GlcNAc(b1-2)Man(a1-6)]Man(b1-4)GlcNAc(b1-4)[Fuc(a1-6)]GlcNAc
# In short: as §1
# GlcNAc(b1-3)Man = biological target: GlcNAc(b1-3)Man
# In short: as §1
# GlcNAc(b1-4)GlcNAc = biological target: GlcNAc(b1-4)GlcNAc
# In short: as §1
# Kdn(a2-3)Gal(b1-4)GlcNAc = biological target: Kdn(a2-3)Gal(b1-4)GlcNAc
# In short: as §1
# [19] = biological target: Man(a1-2)Man(a1-6)[Man(a1-3)]Man(a1-6)[Man(a1-2)Man(a1-2)Man(a1-3)]Man(b1-4)GlcNAc(b1-4)GlcNAc
# In short: as §1
# Neu5Ac(a2-3)Gal = biological target: Neu5Ac(a2-3)Gal
# In short: as §1
# [20] = biological target: Neu5Ac(a2-3)Gal(b1-3)GalNAc(b1-4)[Neu5Ac(a2-3)]Gal(b1-4)Glc
# In short: as §1
# [21] = biological target: Neu5Ac(a2-3)Gal(b1-4)GlcNAc(b1-2)Man
# In short: as §1
# [22] = biological target: Neu5Ac(a2-3)Gal(b1-4)GlcNAc(b1-2)Man(a1-3)[Neu5Ac(a2-3)Gal(b1-4)GlcNAc(b1-2)Man(a1-6)]Man(b1-4)GlcNAc(b1-4)[Fuc(a1-6)]GlcNAc
# In short: as §1
# [23] = biological target: Neu5Ac(a2-3)Gal(b1-4)GlcNAc(b1-3)Gal(b1-4)GlcNAc(b1-3)Gal(b1-4)GlcNAc(b1-2)Man(a1-3)[Neu5Ac(a2-3)Gal(b1-4)GlcNAc(b1-3)Gal(b1-4)GlcNAc(b1-3)Gal(b1-4)GlcNAc(b1-2)Man(a1-6)]GalNAc
# In short: as §1
# [24] = biological target: Neu5Ac(a2-3)GalNAc(b1-4)GlcNAc
# In short: as §1
# [25] = biological target: Neu5Ac(a2-6)Gal(b1-4)GlcNAc(b1-2)Man(a1-3)Man(b1-4)GlcNAc(b1-4)GlcNAc
# In short: as §1
# [26] = biological target: Neu5Ac(a2-6)Gal(b1-4)GlcNAc(b1-2)Man(a1-3)[Man(a1-6)]Man(b1-4)GlcNAc(b1-4)GlcNAc
# In short: as §1
# [27] = biological target: Neu5Ac(a2-8)Neu5Ac(a2-3)[Gal(b1-3)GalNAc(b1-4)]Gal(b1-4)Glc
# In short: as §1
# [28] = biological target: Neu5Gc(a2-8)Neu5Gc(a2-6)Gal(b1-4)GlcNAc
# In short: as §1
binder,measurement,setting,value
B1,glycan array binding signal (z-score),[1],-0.22
same,glycan array binding signal (z-score),Fuc(a1-2)Gal(b1-4)Glc6S,3.64
same,glycan array binding signal (z-score),Fuc(a1-2)Gal(b1-4)GlcNAc,2.94
same,glycan array binding signal (z-score),[2],3.17
same,glycan array binding signal (z-score),[3],4.58
same,glycan array binding signal (z-score),[4],3.88
same,glycan array binding signal (z-score),[5],4.31
same,glycan array binding signal (z-score),Fuc(a1-2)Gal6S(b1-4)Glc,3.41
same,glycan array binding signal (z-score),[6],-0.359
same,glycan array binding signal (z-score),[7],1.73
same,glycan array binding signal (z-score),[8],-0.374
same,glycan array binding signal (z-score),Fuc(a1-3)GlcNAc,3.8
same,glycan array binding signal (z-score),[9],0.994
same,glycan array binding signal (z-score),Fuc(a1-4)GlcNAc,3.56
same,glycan array binding signal (z-score),Gal(a1-3)Gal(b1-3)GlcNAc,-0.384
same,glycan array binding signal (z-score),[10],-0.087
same,glycan array binding signal (z-score),[11],-0.382
same,glycan array binding signal (z-score),Gal(a1-4)GlcNAc,-0.385
same,glycan array binding signal (z-score),Gal(b1-3)GalNAc,-0.383
same,glycan array binding signal (z-score),Gal(b1-4)Glc,-0.383
same,glycan array binding signal (z-score),[12],-0.356
same,glycan array binding signal (z-score),[13],-0.386
same,glycan array binding signal (z-score),[14],-0.386
same,glycan array binding signal (z-score),[15],-0.382
same,glycan array binding signal (z-score),Gal3S(b1-3)GalNAc,-0.387
same,glycan array binding signal (z-score),[16],0.328
same,glycan array binding signal (z-score),Gal3S6S(b1-4)GlcNAc6S,-0.381
same,glycan array binding signal (z-score),Gal6S(b1-3)GlcNAc6S,-0.385
same,glycan array binding signal (z-score),GalNAc(a1-3)Gal,-0.386
same,glycan array binding signal (z-score),[17],-0.4
B2,glycan array binding signal (z-score),[18],1.72
same,glycan array binding signal (z-score),GlcNAc(b1-3)Man,0.501
same,glycan array binding signal (z-score),GlcNAc(b1-4)GlcNAc,1.79
same,glycan array binding signal (z-score),Kdn(a2-3)Gal(b1-4)GlcNAc,-0.355
same,glycan array binding signal (z-score),[19],-0.239
same,glycan array binding signal (z-score),Neu5Ac(a2-3)Gal,-0.322
same,glycan array binding signal (z-score),[20],-0.31
same,glycan array binding signal (z-score),[21],0.213
same,glycan array binding signal (z-score),[22],-0.35
same,glycan array binding signal (z-score),[23],6.54
same,glycan array binding signal (z-score),[24],-0.224
same,glycan array binding signal (z-score),[25],-0.296
same,glycan array binding signal (z-score),[26],-0.268
same,glycan array binding signal (z-score),[27],-0.006
same,glycan array binding signal (z-score),[28],-0.217
